Reference: PubChem BioAssay (NCI)
This is part of a sample that, as a whole, favours compounds with a hit. Of some 79,000 tested, about 15% had one in any assay. The source made the active and inactive calls. No stated cut-off is given here; in the data, active means growth inhibition above about 70%; inactive means the rest.

Columns and labels:
[1] = NCI Yeast Anticancer Drug Screen. Data for the rad52 strain (AID 147);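 further: 0% = growth of vehicle-treated control cultures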; conditions: S. cerevisiae rad52 mutant growth inhibition, hits give high values
How it was run: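 Growth of repair-deficient yeast cells was compared between compound-treated and vehicle-treated cultures to give percent inhibition.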

[2] = NCI Yeast Anticancer Drug Screen. Data for the rad50EPP+ strain (AID 151);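 further: 0% = growth of vehicle-treated control cultures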; conditions: S. cerevisiae rad50 mutant strain, hits give high values
How it was run: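 Measured: growth inhibition of rad50EPP+ yeast. Reference: vehicle-treated controls. Screen uses strains with defined genetic alterations in DNA damage repair or cell cycle control.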

[3] = NCI Yeast Anticancer Drug Screen. Data for the rad50 strain (AID 155);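 further: 0% = growth of vehicle-only cultures of the same strain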; conditions: S. cerevisiae rad50 strain growth inhibition, hits give high values
How it was run: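 Growth of the mutant yeast was measured after compound exposure and referenced to vehicle-treated cultures.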

[4] = NCI Yeast Anticancer Drug Screen. Data for the mec2-1 strain (AID 157); conditions: S. cerevisiae mec2-1 strain, hits give high values
How it was run: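 Compounds were applied to mec2-1 yeast cells. Their growth was then compared with that of vehicle-treated cultures to give growth inhibition.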

[5] = NCI Yeast Anticancer Drug Screen. Data for the rad14 strain (AID 159);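 further: 0% = growth of vehicle-treated control cultures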; conditions: S. cerevisiae rad14 strain growth inhibition, hits give high values
How it was run: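 Here, inhibition of yeast growth was measured after compound exposure, using a strain with a genetic defect in DNA damage repair and vehicle-treated cultures as the reference.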

[6] = NCI Yeast Anticancer Drug Screen. Data for the sgs1 mgt1 strain (AID 161);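 further: 0% = growth of cultures given vehicle only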; conditions: S. cerevisiae sgs1 mgt1 strain, hits give high values
How it was run: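 Compounds are added to genetically altered yeast, and growth is compared with cultures given vehicle alone to give percent inhibition.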

[7] = NCI Yeast Anticancer Drug Screen. Data for the cln2 rad14 strain (AID 165);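 further: 0% = growth equal to vehicle treated cultures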; conditions: S. cerevisiae cln2 rad14 strain, hits give high values
How it was run: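 Strain: cln2 rad14 yeast, altered in cell cycle control and DNA damage repair. Read-out: growth inhibition vs vehicle.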

[8] = NCI Yeast Anticancer Drug Screen. Data for the bub3 strain (AID 167); conditions: S. cerevisiae bub3 mutant strain, hits give high values
How it was run: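 Whole-cell yeast assay. The mutant strain was incubated with compounds, and growth inhibition was determined by comparison with vehicle-treated cells.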

[9] = NCI Yeast Anticancer Drug Screen. Data for the wt2 strain (AID 169);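 further: 0% = growth of vehicle-treated yeast cultures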; conditions: S. cerevisiae wt2 strain growth inhibition, hits give high values
How it was run: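 Growth of compound-treated yeast is measured and expressed as inhibition relative to vehicle-only controls.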

[10] = NCI Yeast Anticancer Drug Screen. Data for the mlh1 strain (AID 171);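 further: 0% = growth of vehicle-treated control cultures of the same strain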; conditions: S. cerevisiae mlh1 strain growth inhibition, hits give high values
How it was run: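 Test agents were incubated with yeast bearing a defined DNA damage repair or cell cycle control alteration; values are growth inhibition normalised to vehicle-treated cultures.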

[11] = NCI Yeast Anticancer Drug Screen. Data for the sgs1 strain (AID 173);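 further: 0% = growth of vehicle-only control cultures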; conditions: S. cerevisiae sgs1 mutant, hits give high values
How it was run: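 Strain with an altered DNA repair or cell cycle pathway exposed to compound. Growth then measured. Value = inhibition versus vehicle control.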

[12] = NCI Yeast Anticancer Drug Screen. Data for the mlh1 rad18 strain (AID 175); conditions: S. cerevisiae mlh1 rad18 strain growth inhibition, hits give high values
How it was run: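 A repair-deficient yeast strain is exposed to test compound, and growth is scored relative to vehicle-treated controls.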

[13] = NCI Yeast Anticancer Drug Screen. Data for the rad18 strain (AID 177); conditions: S. cerevisiae rad18 mutant growth inhibition, hits give high values
How it was run: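 DNA-repair-defective yeast; compound treatment; growth inhibition scored against vehicle.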

[14] = NCI Yeast Anticancer Drug Screen. Data for the wt1 strain (AID 149);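 further: 0% = growth of vehicle-treated wt1 cultures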; conditions: S. cerevisiae wt1 strain (SPY 50644) growth inhibition, hits give high values
How it was run: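 Measured: growth of wt1 yeast under compound versus vehicle treatment, reported as inhibition.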

[15] = NCI Yeast Anticancer Drug Screen. Data for the mgt1 strain (AID 153); conditions: S. cerevisiae mgt1 mutant growth inhibition, hits give high values
How it was run: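 Compounds were applied to mgt1 mutant yeast, and growth was then compared against vehicle-treated control cultures to give percent inhibition.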

[16] = NCI Yeast Anticancer Drug Screen. Data for the CLN2oe strain (AID 163);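 further: 0% = growth of vehicle-only control cultures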; conditions: S. cerevisiae CLN2oe strain, hits give high values
How it was run: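 Cells of an engineered yeast line with disturbed cell-cycle regulation are treated with compound. Inhibition of growth is then calculated relative to the vehicle-treated reference.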

[17] = at 5.0 µM (retest, dose inferred, filed as 0.5)
[18] = at 50.0 µM (retest, dose inferred, filed as 5.0)

Measured: growth inhibition

Nc1cc(N)c(N=Nc2cccc3c(S(=O)(=O)O)cccc23)cc1N=Nc1cc([N+](=O)[O-])ccc1O
active: [6]; [18] 84% | [7]; [18] 92% | [8]; [18] 79% | [8]; at 50.0 µM 70.8%
inactive: [1]; at 1.2 µM 32% | [1]; at 3.7 µM 26% | [1]; at 11.0 µM 17% | [1]; at 33.0 µM -23% | [1]; at 100.0 µM 56% | [2]; at 1.2 µM -11% | [2]; at 3.7 µM 3% | [2]; at 11.0 µM -4% | [2]; at 33.0 µM -4% | [2]; at 100.0 µM 38% | [3]; at 1.2 µM 15% | [3]; at 3.7 µM 10% | [3]; [17] 46% | [3]; at 11.0 µM 8% | [3]; at 33.0 µM 6% | [3]; [18] 61% | [3]; at 50.0 µM 38.5% | [3]; at 100.0 µM 54% | [4]; at 1.2 µM 1% | [4]; at 3.7 µM -11% | [4]; [17] 64% | [4]; at 11.0 µM -11% | [4]; at 33.0 µM -17% | [4]; [18] 69% | [4]; at 50.0 µM 4.9% | [4]; at 100.0 µM 17% | [5]; at 1.2 µM -17% | [5]; at 3.7 µM -22% | [5]; at 11.0 µM -19% | [5]; at 33.0 µM -18% | [5]; at 100.0 µM 47% | [6]; [17] -10% | [6]; at 50.0 µM 26.4% | [7]; [17] 33% | [7]; at 50.0 µM 42.5% | [8]; at 1.2 µM -6% | [8]; at 3.7 µM 6% | [8]; [17] 19% | [8]; at 11.0 µM 10% | [8]; at 33.0 µM 0% | [8]; at 100.0 µM 53% | [9]; at 1.2 µM -14% | [9]; at 3.7 µM -11% | [9]; at 11.0 µM -26% | [9]; at 33.0 µM 6% | [9]; at 100.0 µM 47% | [10]; at 1.2 µM -15% | [10]; at 3.7 µM -21% | [10]; at 11.0 µM -15% | [10]; at 33.0 µM -18% | [10]; at 100.0 µM 23% | [11]; at 1.2 µM -7% | [11]; at 3.7 µM 24% | [11]; at 11.0 µM 19% | [11]; at 33.0 µM 34% | [11]; at 100.0 µM 59% | [12]; [17] 52% | [12]; [18] 48% | [12]; at 50.0 µM 65.7% | [13]; at 1.2 µM -13% | [13]; at 3.7 µM -28% | [13]; at 11.0 µM -23% | [13]; at 33.0 µM -16% | [13]; at 100.0 µM 36%

CN(CCN(C)Cc1ccccc1)Cc1ccccc1
inactive: [14]; at 1.2 µM -16% | [14]; at 3.7 µM -9% | [14]; at 11.0 µM -12% | [14]; at 33.0 µM 0% | [14]; at 100.0 µM 14% | [2]; at 1.2 µM -13% | [2]; at 3.7 µM -3% | [2]; at 11.0 µM -4% | [2]; at 33.0 µM -22% | [2]; at 100.0 µM -40% | [15]; at 1.2 µM -13% | [15]; at 3.7 µM -4% | [15]; at 11.0 µM 14% | [15]; at 33.0 µM 11% | [15]; at 100.0 µM 58% | [3]; at 1.2 µM -18% | [3]; at 3.7 µM -12% | [3]; [17] 40% | [3]; at 11.0 µM -5% | [3]; at 33.0 µM 9% | [3]; at 50.0 µM 24.5% | [3]; at 100.0 µM 6% | [4]; at 1.2 µM -33% | [4]; at 3.7 µM -19% | [4]; [17] 45% | [4]; at 11.0 µM -25% | [4]; at 33.0 µM -6% | [4]; at 50.0 µM 12.9% | [4]; at 100.0 µM 2% | [5]; at 1.2 µM 5% | [5]; at 3.7 µM 18% | [5]; at 11.0 µM 18% | [5]; at 33.0 µM 43% | [5]; at 100.0 µM 68% | [6]; [17] -1% | [6]; [18] 57% | [6]; at 50.0 µM 51.3% | [16]; at 1.2 µM -12% | [16]; at 3.7 µM -5% | [16]; at 11.0 µM 5% | [16]; at 33.0 µM 18% | [16]; at 100.0 µM 44% | [7]; [17] 16% | [7]; [18] 38% | [7]; at 50.0 µM 31.1% | [8]; at 1.2 µM -31% | [8]; at 3.7 µM -15% | [8]; [17] 14% | [8]; at 11.0 µM -13% | [8]; at 33.0 µM 9% | [8]; [18] 39% | [8]; at 50.0 µM 60.5% | [8]; at 100.0 µM 3% | [9]; at 1.2 µM -17% | [9]; at 3.7 µM -9% | [9]; at 11.0 µM 2% | [9]; at 33.0 µM 1% | [9]; at 100.0 µM 14% | [10]; at 1.2 µM 8% | [10]; at 3.7 µM 4% | [10]; at 11.0 µM 12% | [10]; at 33.0 µM 23% | [10]; at 100.0 µM 52% | [11]; at 1.2 µM -6% | [11]; at 3.7 µM -10% | [11]; at 11.0 µM -10% | [11]; at 33.0 µM 10% | [11]; at 100.0 µM 30% | [12]; [17] 25% | [12]; at 50.0 µM 32.3% | [13]; at 1.2 µM -2% | [13]; at 3.7 µM 14% | [13]; at 11.0 µM 17% | [13]; at 33.0 µM 32% | [13]; at 100.0 µM 35%
active: [3]; [18] 79% | [4]; [18] 81% | [12]; [18] 72%
